Measured values published in PubChem BioAssay AID504332 (National Center for Advancing Translational Sciences (NCATS), 2011).
About 31,000 (8.9%) of roughly 350,000 compounds were called active. Inconclusive results (about 15%) are left out. The call rests on the fitted dose curve; in most records, active means well fitted inhibition curve with a large enough effect; inconclusive means small, poorly fitted or top-dose-only effect; inactive means no such curve, though single readings can be large or run the other way. Only a selection was taken, and actives are over-represented in it overall.

These compounds were tested against Histone-lysine N-methyltransferase EHMT2 (Homo sapiens) (UniProt Q96KQ7) (assay: qHTS Assay for Inhibitors of Histone Lysine Methyltransferase G9a). Conditions: G9a H3K9 monomethylation, AlphaScreen, 2 h; series mostly up to 59 µM.
Description: Methylated lysines, on the N-terminal tails of histone proteins serve as epigenetic markers to recruit factors that can then modify local chromatin structure to lead to functional consequences. G9a and other members of the SUV39 family of the SET domain-containing superfamily of histone lysine methyltransferases (HMT) have been identified to specifically methylate Lys9 of histone H3 (H3K9). G9a catalyzes the mono- and di-methylation of H3K9 in mammalian euchromatic regions, where the resulting H3K9me2 is indicative of transcriptional repression. […] The inhibition of G9a will result in transcriptional activation and work synergistically with DNA methyltransferase and histone deacetylase inhibitors, to kill cancer cells. This qHTS assay for identification of G9a inhibitors is a chemiluminescence based AlphaScreen (PerkinElmer). Methylation of biotinylated-histone peptide is measured through specific antibody-based detection, in conjunction with streptavidin-coated donor and anti-IgG antibody-coated acceptor beads. The method is particularly well suited for detection of inhibitors acting by the desired histone peptide competitive mechanism and is applicable to testing other HMTs. Although AlphaScreen has significant advantages with its utility in a variety of epigenetic target assays, the primary screening data provided in this deposition should be used with caution due to the prevalence of screening artifacts. An AlphaScreen counterscreen is highly recommended to be run against any putative actives to eliminate non specific artifacts. Alternatively, one can use other AlphaScreen assays in PubChem to filter out promiscuous hits. Quinn et al. A chemiluminescence-based method for identification of histone lysine methyltransferase inhibitors. Mol Biosyst 6(5): 782-8. 2010. PMID: 20567762 [2] Baell,Holloway. New substructure filters for removal of pan assay interference compounds (PAINS) from screening libraries and for their exclusion in bioassays. J Med Chem. 53(7):2719-40. 2010. PMID: 20131845 NIH Molecular Libraries Probe Production Network [MLPCN] NIH Chemical Genomics Center [NCGC] Structural Genomics Consortium (SGC) NIH Grant: 5U54 MH084681-02
To each well of a 1,536w plate, 2ul of HMT enzyme (final 20nM) were added, using a nanoliter dispenser. The G9a- and GLP-inhibitor BIX-01294 (CID: 25150857) are used as an intraplate control, with a 16-point titration in duplicate. A Kalypsys pin-tool transferred 23nl of library compound solution in DMSO to each well. Following a 15 min incubation of enzyme with compounds at room temperature, 1ul mixture of b-H3K9 peptide substrate (final 500nM) and SAM cofactor (final 20uM) were added. Reactions were allowed to proceed at room temperature for 2 hours. Methylated b-H3K9 peptide product was detected with 0.5 ug/mL rabbit polyclonal anti-monomethyl histone H3K9 antibody (Abcam Inc., Cambridge, MA) and 20 ug/mL each streptavidin-coated donor and anti-rabbit IgG acceptor AlphaScreen beads. Antibody and beads were added in a 1ul dispense, for a final volume of 4ul, and plates were incubated, protected from the light, for 10 min at room temperature. Microplates were then read on an EnVision multilabel plate reader using the 1,536 plate HTS AlphaScreen aperture (excitation time 80 ms, measurement time 240 ms).
Further: nearly all actives have a fitted effect of over 75% in size.
On the % scale 0 is the no-effect control and ±100 the full control effect; potency means the concentration at half of the fitted maximal effect.

Chain of Histone-lysine N-methyltransferase EHMT2 (Homo sapiens) (Q96KQ7 913-1193 limits assumed): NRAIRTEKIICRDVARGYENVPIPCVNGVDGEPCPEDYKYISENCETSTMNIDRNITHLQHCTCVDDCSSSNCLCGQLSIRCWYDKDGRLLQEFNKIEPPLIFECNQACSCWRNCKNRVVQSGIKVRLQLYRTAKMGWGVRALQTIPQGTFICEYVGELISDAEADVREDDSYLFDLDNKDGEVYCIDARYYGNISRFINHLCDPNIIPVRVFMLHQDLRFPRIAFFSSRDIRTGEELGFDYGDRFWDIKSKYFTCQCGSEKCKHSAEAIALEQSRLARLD

activity, negative = inhibition, inactive:
CN(C(=O)CSc1nnc(-c2ccc(C(C)(C)C)cc2)n1C)C1CCS(=O)(=O)C1 (stereo not drawn) 1.39% [at 12.7 µM]
O=C(CSc1nnc(-c2ccc(NS(=O)(=O)c3ccccc3)cc2)o1)NCC1CCCO1 (stereo not drawn) 4.29% [at 102 µM]
Cc1ccc(C)c(NC(=O)COC(=O)Cn2c(C)csc2=O)c1 -17% [at 102 µM]
COc1cc(/C=C2\C(=N)N3N=C(CC(=O)N4CCOCC4)SC3=NC2=O)cc(OC)c1OC 78.5% [at 102 µM]
COc1ccc2oc(C(=O)N(CC(C)C)C3CCS(=O)(=O)C3)c(C)c2c1 (stereo not drawn) 7.64% [at 0.501 µM]
COC(=O)N1CCC2(CCCN(Cc3ccccc3OC)C2)CC1 2.95% [at 12.7 µM]
O=C(N/N=C\c1cc2c(cc1Cl)OCO2)c1ccc(Br)s1 -6.61% [at 102 µM]
Cc1ccnc(NC(=O)CNC(=O)c2ccccc2)c1 -3.79% [at 102 µM]
CCCn1c(=O)c(C(=O)Nc2cc(C)ccn2)c(O)c2ccccc21 -5.46% [at 0.501 µM]
O=C(Nc1ccc(S(=O)(=O)N2CCCCC2)cc1)c1cnccn1 0.273% [at 102 µM]
Cc1ccc(F)cc1NC(=O)CSCc1c(C)noc1C 28% [at 12.7 µM]
CC1CCCN(C(=O)c2cc(-c3ccco3)nc3ccccc23)C1 (stereo not drawn) -9.53% [at 2.33 µM]
CC(C)N(C(=O)CN1CCN(S(=O)(=O)c2ccc(Br)s2)CC1)C(C)C 17.1% [at 2.33 µM]
COc1ccc(OC)c(NC(=O)CSc2nc3cccnc3n2C)c1 -2.8% [at 12.7 µM]
O=C(c1cc(COc2ccc(F)cc2F)on1)N1CCOCC1 -7.8% [at 102 µM]
Cc1ccc(S(=O)(=O)N2CCCCC2)cc1NC(=O)[C@@H]1CCCN1C(=O)c1cccs1 -7.65% [at 12.7 µM]
O=C(NCCC1=CCCCC1)c1ccc(-n2cncn2)cc1 3.99% [at 12.7 µM]
CCOc1cc(/C=C/C(=O)OCC(=O)NCCN2C(=O)CSC2=O)ccc1OCC(C)C 17.6% [at 12.7 µM]

Potency, active:
COc1ccc(-c2ccc(CNCCCN3CCOCC3)o2)cc1Cl 50.1 µM
COc1cc(OC)c(-n2cc(-c3ccc(Cl)cc3)[nH]c2=O)cc1Cl 31.6 µM
O=S1(=O)CC/C(=N\Nc2ccc(F)cc2)c2ccsc21 10 µM
CN(C)c1ccc(N/C=C/C(=O)C(F)(F)F)cc1 7.08 µM
CNC(=O)c1c(NC(NC(=O)c2ccco2)C(=O)c2ccc(Cl)cc2)sc2c1CCCC2 (stereo not drawn) 11.2 µM
O=C(/C=C/c1c(F)cccc1Cl)Nc1nn[nH]n1 39.8 µM
O=C1C(c2[nH]c3ccccc3c2O)=Nc2ccccc21 5.01 µM
O=C(O)CC/C(=C\c1cc2c(cc1Br)OCO2)c1nc2ccccc2s1 35.5 µM
Cc1cc(C)c2nc(SCC(=O)N(C)C3CCS(=O)(=O)C3)cc(C)c2c1 (stereo not drawn) 44.7 µM
COc1cc(Cl)ccc1OCc1cc(C(=O)N(C)CCc2c(C)n[nH]c2C)no1 39.8 µM
CC(C)Oc1ccc(/C=C(\NC(=O)/C=C/c2ccco2)C(=O)NCCc2nc3ccccc3[nH]2)cc1 39.8 µM
CCc1nc2cccnc2n1-c1ccc(C(=O)O)cc1 35.5 µM
CC(C)CC(=O)N1CCN(Cc2ccccc2Br)CC1 20 µM
O=C1c2ccccc2C(=O)N1CCC(O)C[N+](=O)[O-] (stereo not drawn) 31.6 µM
Cc1ccc(C(=O)NC(=S)Nc2ccc(N3CCOCC3)cc2)cc1 7.94 µM
O=C(CNC(=O)C1COc2ccccc2O1)N/N=C/c1cc(Br)c(O)c(Br)c1 (stereo not drawn) 89.1 µM
O=c1oc2ccccc2cc1-c1csc(Nc2ccc(O)cc2)n1 12.6 µM

Potency, inactive:
Cc1ccc2ncc(C(=O)Nc3ccc(OC(F)(F)F)cc3)c(=O)n2c1
CCOC(=O)C1CCN(c2ncnc3c2c(-c2ccccc2)cn3-c2cccc(C)c2)CC1
Cc1ccc(NC(=O)CN(C)C(=O)c2ccc(Br)o2)cc1
CC(=O)Nc1ccc(NC(=O)CCCc2nc(-c3ccc(C(C)(C)C)cc3)no2)cc1
CC1=C(C(=O)OCc2ccc(C)cc2)C(c2c(Cl)cccc2Cl)CC(=O)N1 (stereo not drawn)
COc1ccc(NC(=O)C(c2ccccc2)N2Cc3ccccc3C2=O)cc1 (stereo not drawn)
Cc1ccc(C(C(=O)NCc2ccco2)N(CC2CCCO2)C(=O)Cn2nnc3ccccc32)cc1 (stereo not drawn)
CN(C)S(=O)(=O)c1cccc(NC(=S)N/N=C/C(=O)c2ccccc2)c1
O=C(CCc1ccccc1)NNC(=O)c1ccc(Br)cc1
COc1ccc(Cl)cc1N(C)C(=O)c1cc2c(=O)oc3ccc(C)cc3c2s1
Cc1cc2nc(-c3ccc(NC(=O)c4cc5ccccc5o4)cc3)oc2cc1C
O=c1[nH]c2cc(Br)ccc2n2cccc12
COCCNc1cc(NCCOC)c([N+](=O)[O-])cc1[N+](=O)[O-]
O=C(NCc1ccc(F)cc1)c1ccc(Cn2c(SCc3ccc(F)cc3)nc3cccnc32)cc1
COc1ccc(OC)c(NC(=O)CSc2nc3ccccc3nc2N2CCCCC2)c1
COc1ccc(N=C(C)c2sc3ccccc3c2O)cc1
CC(CCO)Nc1nc2c([nH]1)c(=O)n(C)c(=O)n2C (stereo not drawn)
Cn1c(=O)n(Cc2c(F)cccc2Cl)c(=O)c2c1nc1n2CCN1c1ccc(F)cc1
COc1cccc(Cn2c(SCc3ccc(C(=O)N4CCCCC4)cc3)nc3ccncc32)c1
Cc1cc(C)nc(Nc2ncn[nH]2)n1
CC(=O)c1ccc(NC(=O)Nc2ccc([N+](=O)[O-])cc2C)cc1
COc1ccc(NC(=O)C2CCN(c3ccc(Sc4ccc(C)cc4)nn3)CC2)c(OC)c1
O=C1c2oc3ccccc3c(=O)c2C(c2cccc(O)c2)N1c1ccccn1 (stereo not drawn)
CC1=C(C(=O)N2CCN(c3cccc(C(F)(F)F)c3)CC2)C2(CCCCC2)OC1=O
COc1ccc(-c2cn3ccc(C)cc3n2)cc1
COC(=O)c1cnn(-c2ccc(C(=O)Nc3ccc(OC(F)(F)F)cc3)cc2)c1N
Cc1ccc(NC(=O)Cn2cnc3nc4c(cc3c2=O)CCCC4)cc1Cl
C#CCOc1ccc(C2CC(=O)Nc3c2c(C)nn3-c2nc(C)cc(C)n2)cc1 (stereo not drawn)
Cc1ccc2cccc(NC(=O)c3cccc4ccccc34)c2n1
O=C(CN1CCOC1=O)N1CCCC(Nc2ccc(F)c(F)c2)C1 (stereo not drawn)
Cc1cc(N2C(=O)C(=O)/C(=C(/O)c3ccc(Cl)cc3)C2c2cccc(Br)c2)no1 (stereo not drawn)
CN(C(=O)c1ccno1)c1nnc(-c2cccnc2)s1
COc1ccc([N+](=O)[O-])cc1NC(=O)C(C)OC(=O)C1c2ccccc2Oc2ccccc21 (stereo not drawn)
COCCCn1c(SCC(=O)Nc2ccccc2)nnc1-c1ccncc1
COc1ccc(N(C)S(=O)(=O)c2ccc3c(c2)CC(C)N3C(=O)C2CC2)c(OC)c1 (stereo not drawn)
Cc1ccccc1C(=O)NCCN=C1NS(=O)(=O)c2ccccc21
O=C(CN1C(=O)c2cccc3cccc(c23)C1=O)N1CCCCC1
Oc1ccc(-c2[nH]ncc2-c2nc3ccccc3s2)c(O)c1
NS(=O)(=O)c1ccc(CCNC(=O)CCCCCn2c(=O)[nH]c3ccccc3c2=O)cc1
CC(=O)Nc1ccc(/C=N/NC(=O)c2cccs2)cc1
CCOC(=O)c1ccc(NC(=O)C2CC(=O)NC(=Nc3ccc(C)c(C)c3)S2)cc1 (stereo not drawn)
Cc1ccc(/C=C2/SC(=S)N(CCC(=O)NCCCN3CCOCC3)C2=O)cc1
CCOc1ccc(S(=O)(=O)NCCSc2ccccc2)cc1
CC(C)CC(=O)N1CCC(O)(CS(=O)(=O)Cc2ccccc2)CC1
CCc1ccc(NC(=O)CCCc2nnc3n(CCCOC)c(=O)c4sccc4n23)cc1
CCOC(=O)C1CCN(c2csc3ccc(C)cc3c2=O)CC1
O=c1c2ccccc2c(-c2ccc(F)cc2)nn1-c1ccc(C(F)(F)F)cc1
CCN1CCC(N(Cc2ccc(F)cc2)C(=O)Nc2cc(C)ccc2C)CC1
CCC(C)n1c(-c2cc(OC)c(OC)c(OC)c2)nc2nc3ccccc3nc21 (stereo not drawn)
COc1ccccc1CNC(=O)CCCN1C(=O)NC2(CCCC2)C1=O
COc1ccccc1-c1cc2nc(C)c(CCC(=O)NC3CCCCC3)c(C)n2n1
CCc1ccccc1N(C)C(=O)C1CCCN(c2ncnc3onc(-c4ccc(F)cc4)c23)C1 (stereo not drawn)
COc1cc(C(=O)N2CCOCC2)cc(OC)c1OC
CC(=O)c1cccc(NC(=O)c2nc(-c3ccccc3)n(-c3cccc(C)c3)n2)c1
O=C(CCS(=O)(=O)c1ccc2c(c1)NC(=O)CO2)Nc1cccc(C(F)(F)F)c1
COc1cc(C(=O)OCC(=O)N(CC(C)C)C2CCS(=O)(=O)C2)ccc1OCC(C)C (stereo not drawn)
CC(C)c1c(O)nc(SCCOc2ccc(Cl)cc2)[nH]c1=O
CC(C)N(C(=O)c1ccc(-c2ccccc2F)cc1)C(C)C
